Results on 14 compounds are retold here after PubChem BioAssay.

Activity calls are given as the source filed them.

Experiment [1] can be described thus: E. coli DRC41 culture turbidity changes, primary screen, E. coli filamentation inducer project, strain DRC41, OD650, 48 h (AID 1152).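 Also: E. coli MC1000 strain DRC41 lacking acrAB efflux pump and sulA.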 The note with it: E. coli DRC41 (acrAB sulA), higher = more signal, called active from +8 up or from −8 down.
Experiment [2] in a line: small-molecule binders of probe aLefty1, primary screen, biochemical, small-molecule microarray, 635/667 nm fluorescence (AID 1153).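 Also: score merges spot fluorescence with signal-to-noise ratio from the scanned slide images.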 The note with it: higher = more signal.
Experiment [3] can be described thus: PSAC antagonists in infected red cells, primary screen, cell-based, P. falciparum Indochina, OD700, 1 h (AID 1154). The note with it: P. falciparum Indochina infected RBC osmotic lysis, higher = more signal, called active from +8 up or from −8 down.
Experiment [4] can be described thus: PSAC antagonists in infected red cells, primary screen, cell-based, P. falciparum Indochina, OD700, 2 h (AID 1155).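 Also: lysis reports solute entry through the parasite surface anion channel PSAC; channel blockers reduce lysis of infected cells.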 Conditions: P. falciparum Indochina infected erythrocytes, osmotic lysis OD700; higher = more signal, called active from +8 up or from −8 down.
Experiment [5] is described as follows: osmotic lysis modulators in infected erythrocytes, primary screen, PSAC antagonist project, cell-based, P. falciparum Indochina, OD700, 3 h (AID 1156). Conditions: higher = more signal, called active from +8 up or from −8 down.
Experiment [6] is described as follows: PSAC antagonists in infected red cells, primary screen, cell-based, P. falciparum Indochina, OD700, 18 h (AID 1157). Conditions: P. falciparum Indochina infected erythrocytes, osmotic lysis OD700, 18 h; higher = more signal, called active from +8 up or from −8 down.
Experiment [7] in a line: modulators of S6 phosphorylation in cells, primary screen, cell-based, A549, cytoblot, luminescence, serum-stimulated (AID 1158).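 Also: serum-stimulated A549 lung adenocarcinoma cells; signal is phosphorylated S6 detected by cytoblot immunostaining with HRP secondary.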 Conditions: A549 phospho-S6 cytoblot, 5 h, higher = more signal.
The target in experiment [8] is NADPH oxidase 2 (Homo sapiens) (UniProt P04839). Briefly: NOX2-dependent H2O2 signal modulators, primary screen, NOX inhibitor project, cell-based, HEK293-NOX2, PMA-stimulated, Amplex Red fluorescence (AID 1159). Also: test concentration not given here. The note with it: 45 min, higher = more signal, called active from +8 up or from −8 down.
NADPH oxidase 2 (Homo sapiens), sequence (P04839 whole entry, looked up): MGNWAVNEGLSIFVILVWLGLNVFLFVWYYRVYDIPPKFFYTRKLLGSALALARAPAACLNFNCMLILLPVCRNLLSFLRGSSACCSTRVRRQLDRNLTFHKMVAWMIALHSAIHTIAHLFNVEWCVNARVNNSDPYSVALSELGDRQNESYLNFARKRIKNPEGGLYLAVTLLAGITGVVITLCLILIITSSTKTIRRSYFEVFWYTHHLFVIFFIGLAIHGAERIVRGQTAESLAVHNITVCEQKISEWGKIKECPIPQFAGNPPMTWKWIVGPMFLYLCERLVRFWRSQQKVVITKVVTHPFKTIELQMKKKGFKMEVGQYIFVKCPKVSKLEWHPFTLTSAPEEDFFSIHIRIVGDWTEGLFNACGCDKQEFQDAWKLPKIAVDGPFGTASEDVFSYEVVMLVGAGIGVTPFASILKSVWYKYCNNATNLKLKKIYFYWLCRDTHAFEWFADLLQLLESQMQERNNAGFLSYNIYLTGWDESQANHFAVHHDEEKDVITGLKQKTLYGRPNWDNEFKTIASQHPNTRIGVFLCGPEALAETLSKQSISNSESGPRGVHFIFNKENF
In experiment [9] the target is NADPH oxidase 4 (Homo sapiens) (UniProt Q9NPH5). In words: NOX4-dependent H2O2 signal modulators, primary screen, NOX inhibitor project, cell-based, HEK293-NOX4, tetracycline-induced, Amplex Red fluorescence (AID 1160). The note with it: 45 min, higher = more signal, called active from +8 up or from −8 down.
NADPH oxidase 4 (Homo sapiens), sequence (Q9NPH5 whole entry, looked up): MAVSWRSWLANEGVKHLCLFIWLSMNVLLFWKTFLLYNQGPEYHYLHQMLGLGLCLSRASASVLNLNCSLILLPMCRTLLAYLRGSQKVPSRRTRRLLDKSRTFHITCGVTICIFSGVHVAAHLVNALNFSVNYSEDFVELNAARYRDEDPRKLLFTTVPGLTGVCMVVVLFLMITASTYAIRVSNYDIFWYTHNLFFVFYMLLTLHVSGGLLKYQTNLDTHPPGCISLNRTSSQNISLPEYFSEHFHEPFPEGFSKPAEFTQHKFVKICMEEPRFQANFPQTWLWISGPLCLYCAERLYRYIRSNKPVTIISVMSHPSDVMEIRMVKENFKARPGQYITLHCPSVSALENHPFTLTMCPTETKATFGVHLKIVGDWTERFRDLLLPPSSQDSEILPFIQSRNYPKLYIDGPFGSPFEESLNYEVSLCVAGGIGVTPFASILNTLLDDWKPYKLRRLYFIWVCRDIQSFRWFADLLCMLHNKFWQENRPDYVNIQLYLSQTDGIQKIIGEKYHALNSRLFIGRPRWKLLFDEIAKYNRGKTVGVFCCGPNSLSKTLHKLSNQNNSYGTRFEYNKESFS
In experiment [10] the target is NADPH oxidase 5 (Homo sapiens) (UniProt Q96PH1). In words: NOX5-dependent H2O2 signal modulators, primary screen, NOX inhibitor project, cell-based, HEK293-NOX5, Amplex Red fluorescence (AID 1161). The note with it: HEK293-NOX5, ionomycin, 45 min, higher = more signal.
NADPH oxidase 5 (Homo sapiens), sequence (Q96PH1 whole entry, looked up): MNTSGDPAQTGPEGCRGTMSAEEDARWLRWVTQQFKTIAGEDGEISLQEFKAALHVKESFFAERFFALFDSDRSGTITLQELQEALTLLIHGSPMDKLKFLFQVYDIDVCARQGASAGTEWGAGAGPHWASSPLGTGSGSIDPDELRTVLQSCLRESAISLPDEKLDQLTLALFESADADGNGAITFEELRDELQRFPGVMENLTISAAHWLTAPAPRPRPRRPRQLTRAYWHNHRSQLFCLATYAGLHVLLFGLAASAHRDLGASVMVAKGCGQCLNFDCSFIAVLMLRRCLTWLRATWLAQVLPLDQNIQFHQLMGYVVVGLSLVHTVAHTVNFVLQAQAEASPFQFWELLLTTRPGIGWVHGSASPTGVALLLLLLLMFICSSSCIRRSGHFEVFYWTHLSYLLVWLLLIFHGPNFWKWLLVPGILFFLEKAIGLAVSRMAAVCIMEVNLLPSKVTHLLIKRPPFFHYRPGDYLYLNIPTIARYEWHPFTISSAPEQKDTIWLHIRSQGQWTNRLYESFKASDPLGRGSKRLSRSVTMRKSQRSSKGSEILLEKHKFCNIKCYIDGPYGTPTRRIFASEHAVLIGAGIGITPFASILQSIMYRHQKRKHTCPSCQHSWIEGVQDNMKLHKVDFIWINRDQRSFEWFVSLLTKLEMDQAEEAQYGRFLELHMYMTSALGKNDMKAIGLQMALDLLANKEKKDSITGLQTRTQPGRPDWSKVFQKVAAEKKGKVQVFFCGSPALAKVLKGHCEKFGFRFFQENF

Take `NC(=O)[C@@H]1[C@H]2C(=O)O[C@H](c3ccccc3)[C@H](c3ccccc3)N2[C@H](c2ccc(OCCO)cc2)[C@@]12C(=O)Nc1ccc(C#CC3=CCCCC3)cc12`: the z-score in experiment [1] was 1.96 (inactive); in [3] it was 3 (inactive); in experiment [4], 0.651 (inactive); in experiment [5] it was -1.59 (inactive); in experiment [6], -0.198 (inactive); in [7], 1.1. Further, the z-score was 0.814 (inactive) in experiment [8], 0.68 (inactive) in [9] and 2.3 in [10]. Also, the composite z-score in experiment [2] came to 0.189.
As for `[N-]=[N+]=Nc1ccccc1C[C@]1(C(=O)N2CCCCC2)COC(c2ccc(OCCCO)cc2)=N1`, the z-score in experiment [1] was 0.891 (inactive); in experiment [3], 23.1 (active); in [4] it was 9.64 (active); in [5], 3.34 (inactive); in experiment [6], 1.77 (inactive); in [7], -0.391. The z-score in experiment [8] is -4.46 (inactive); in experiment [9] it was -0.826 (inactive); in experiment [10] it was -1.79. The composite z-score in [2] is 0.371.
For `C=CCOC(=O)[C@H]1[C@@H]2C(=O)O[C@@H](c3ccccc3)[C@@H](c3ccccc3)N2[C@@H](c2ccc(OCCOC(=O)[C@H]3C[C@H]4C(=O)N[C@@H](CCCCN(C)C)C(=O)N4[C@H]3c3cccc(OCCO)c3)cc2)[C@]12C(=O)Nc1ccc(I)cc12`, the z-score in experiment [1] was -1.61 (inactive); in experiment [3], -1.87 (inactive); in experiment [4] it was 0.381 (inactive); in experiment [5], -0.0437 (inactive); in experiment [6] it was 0.375 (inactive); in experiment [7], -0.529. For the same compound, the z-score in experiment [8] is 2.18 (inactive); in experiment [9] it was 1.01 (inactive); in experiment [10], 1.06. In experiment [2], this compound yielded a composite z-score of -0.156.
On to `CS(=O)(=O)CCOC(=O)C1=CC(CCCO)=CC(c2ccc(CN3CCCC3)cc2)N(Cc2cccc(OC(F)(F)F)c2)C=C1C(=O)OCCS(C)(=O)=O` (stereo not given), for which the z-score was -0.804 (inactive) in experiment [1]; 1.55 (inactive) in [3]; 0.942 (inactive) in experiment [4]; 0.128 (inactive) in [5]; 0.577 (inactive) in [6]; 0.219 in [7]. Moreover, the z-score was -0.302 (inactive) in experiment [8], -0.764 (inactive) in experiment [9] and -0.504 in experiment [10]. Besides, the composite z-score in experiment [2] is 0.879.
For the compound `CC(C)[Si](C#CCCCC#N)(O[C@H](c1ccccc1)c1cn(Cc2cccc(Cl)c2)nn1)C(C)C`, the z-score in [1] is 1.65 (inactive); in [3], 0.614 (inactive); in experiment [4], 1.24 (inactive); in experiment [5], -0.187 (inactive); in experiment [6] it was 1.04 (inactive); in experiment [7], 0.573. Further, the z-score was -6.2 (inactive) in experiment [8], 0.194 (inactive) in [9] and 0.528 in [10]. In addition, the composite z-score in experiment [2] came to 0.0496.
Consider `CCOC(=O)C[C@H]1[C@H](OC(=O)c2ccc(C(=O)c3ccccc3)cc2)[C@@H](NC(=O)Cc2ccc(OC)cc2)c2cc(OCCCO)ccc2N1C(=O)c1ccc2ccccc2n1`, for which the z-score is 0.378 (inactive) in experiment [1]; 3.85 (inactive) in experiment [3]; 1.05 (inactive) in experiment [4]; -0.392 (inactive) in experiment [5]; 0.604 (inactive) in experiment [6]; -0.0822 in experiment [7]. For the same compound, the z-score in [8] is -1.03 (inactive); in experiment [9] it was 0.492 (inactive); in [10], 1.53. The composite z-score in experiment [2] came out at 0.131.
Consider `C=CC[C@]12N=C(c3ccc(OCCCO)cc3)O[C@H]1c1ccccc1N(CCS(=O)(=O)c1ccccc1)C2=O`, for which the z-score in [1] is -0.913 (inactive); in experiment [3], 31.2 (active); in experiment [4], 28 (active); in experiment [5], 2.35 (inactive); in [6], 7.99 (inactive); in experiment [7] it was 0.852. The z-score in experiment [8] was -2.24 (inactive); in experiment [9], 0.939 (inactive); in experiment [10], -2.12. In addition, the composite z-score in experiment [2] is 0.204.
In the case of `O=C(CS)NCCCCCNC(=O)[C@H]1C[C@H]2C(=O)NCC(=O)N2[C@H]1c1ccc(O)cc1`, the z-score in [1] was 1.43 (inactive); in [3] it was 0.279 (inactive); in [4], -0.723 (inactive); in [5], -0.813 (inactive); in [6], -2.32 (inactive); in experiment [7] it was -0.0935. The results for the z-score in [8], in [9] and in [10] were -0.297 (inactive), 0.243 (inactive) and 1.16, respectively. For the same compound, the composite z-score in [2] was -0.479.
For `COCC(=C=CC[C@H](O)c1ccccc1OCCO)CCO`, the z-score in [1] was 0.0257 (inactive); in experiment [3], 2.69 (inactive); in experiment [4], -0.0718 (inactive); in [5] it was -0.107 (inactive); in [6], 0.0371 (inactive); in experiment [7], -0.509. Besides, the z-score was 0.281 (inactive) in experiment [8], 0.263 (inactive) in [9] and -0.397 in experiment [10]. Moreover, in [2], the composite z-score is -0.206.
In the case of `CCCCC(=C=CC[C@H](O)c1cccc(OCCO)c1)C[C@H](O)c1ccccn1`, the z-score in experiment [1] is 1.81 (inactive); in experiment [3] it was 13.6 (active); in [4] it was 0.938 (inactive); in experiment [5], 1.09 (inactive); in experiment [6] it was -0.676 (inactive); in [7], 1.54. The z-score in experiment [8] is -1.12 (inactive); in experiment [9], -0.337 (inactive); in [10] it was -1.75. Further, the composite z-score in [2] was -0.272.
In the case of `COCCCNC(=O)[C@@]1(Cc2ccccc2CN=[N+]=[N-])N=C(c2ccc(OCCCO)cc2)O[C@H]1c1ccccc1CN=[N+]=[N-]`, the z-score in experiment [1] is 1.16 (inactive); in [3], 31.4 (active); in experiment [4], 48.5 (active); in [5], 2.97 (inactive); in experiment [6] it was 26.4 (active); in experiment [7], 2.88. Also, the z-score in experiment [8] is -3.05 (inactive); in experiment [9], -0.796 (inactive); in experiment [10] it was -1.91. Moreover, the composite z-score in experiment [2] came out at 0.123.
Regarding `COC(=O)c1c2oc(c1C(=O)OC)C(=O)N[C@@H](C(C)C)Cn1cc(nn1)C1(CCCCC1)NC(=O)N[C@H](CO)CC2`, the z-score in experiment [1] is 2.15 (inactive); in experiment [3], 1.1 (inactive); in experiment [4], 0.782 (inactive); in experiment [5] it was 0.144 (inactive); in [6] it was 0.36 (inactive); in experiment [7], 0.223. The z-score in experiment [8] is 0.644 (inactive); in experiment [9], 0.758 (inactive); in experiment [10] it was -0.124. Moreover, the composite z-score in experiment [2] was -0.146.
For the compound `O=C(NCCN1CCOCC1)[C@@H]1c2ccccc2C(=O)N(Cc2cc(C(F)(F)F)cc(C(F)(F)F)c2)[C@H]1c1ccc(CO)cc1`, the z-score in experiment [1] is -0.0112 (inactive); in experiment [3], 2.81 (inactive); in experiment [4] it was 1.44 (inactive); in [5] it was 0.591 (inactive); in [6] it was 0.526 (inactive); in [7] it was -0.474. For the same compound, the z-score was -0.0635 (inactive) in [8], 0.271 (inactive) in experiment [9] and 2.36 in [10]. The compound further registered a composite z-score in experiment [2] of 0.0479.
Consider `CC#CC(=O)Oc1ccc(Br)cc1C=CC(=O)OCC`, for which the z-score is -1.17 (inactive) in experiment [1]; 25.5 (active) in [3]; 7.06 (inactive) in experiment [4]; -0.189 (inactive) in experiment [5]; 1.37 (inactive) in experiment [6]; -0.27 in experiment [7]. Further, the z-score in experiment [8] is -1.86 (inactive); in experiment [9], -2.68 (inactive); in experiment [10], 0.227. This compound also came in with a composite z-score in experiment [2] of 0.0386.
